This note sets out measurements from PubChem BioAssay AID1347426 (Functional Genomics Laboratory (NCATS/FGL), 2020).

In all, about 31,000 sequences went through this assay and about 1,400 (4.5%) were called active. The sample as a whole holds a higher share of actives than the screen did. A number with no mark means an inactive call.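 Rule for the calls: active = median seed-adjusted z-score above 1 or below -1; inactive = the rest.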

The nature of the assay: Novel Modifiers of Survival Motor Neuron (SMN) Protein: Gene Identification via Genome-wide siRNA Screen.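 Note: luminescence tracks full-length SMN protein made from the SMN2 reporter.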 The note with it: HEK293T SMN2-luciferase reporter, siRNA knockdown, 72 h; actives lie on both sides. The method in brief:
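siRNA screen, 10418 genes ×3 siRNAs; 1 pmol/well, lipid reverse transfection into HEK293T SMN2-luc reporter line. 72 h, 37 °C, 5% CO2; ONE-Glo readout. Data: neg-ctrl normalized, log10, MAD; hit = MAD >1.0 or < -1.0.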
A general note: Reporter assays use an easily measured gene product as a stand-in for the process of interest.
GGAGGGUUUUCACGAUGAATT against AP2B1: the median seed-adjusted z-score is -0.214. For GAUGAAGAAUGAUAAGUCATT against HNRNPC, the median seed-adjusted z-score is -2.15 (active). Next, GGAACCUACCUGACUAAGATT against ARL9: 0.98; GCAUGAACAUUACGGAUAUTT against CARS: 0. The result for GAGUGUAUGUGAUCAUCGATT against PRKCE reads 0.568. In the case of CUGCUACCUCUGACCCAAATT against DTD1, the median seed-adjusted z-score is -1.58 (active).

As for CAGUGUCCAUGUACCUCUUTT against SLC37A4, the median seed-adjusted z-score was -0.00202. Turning to GGCAAGAUCUGUACCGUGATT against HPN, the median seed-adjusted z-score is -0.0237. The result for GCAACUUGUGAAUCUAGGATT against VCAM1 reads 0.19; that for GUGAGACAGUUGACCGAGATT against SLC26A2, -1.25 (active); that for CAAUCAGCAGAGUUACAUUTT against CPEB3, 0.086.

On to CAAAUCCUAUAGUAUAACATT against RPS6KC1, for which the median seed-adjusted z-score was 0.344. With GCUUAUGCGUAGAUCCUUUTT against SMYD4, the median seed-adjusted z-score was 0.272. The result for GACAGUCACUGAGCAUAGATT against PKD1L2 reads -1.17 (active); that for GUCCGAGUGUGGUUCUGUATT against POU5F1, 0.0495; that for GAGGGACCAUAGUAGAUCATT against CPSF6, -2.38 (active).

For the sequence GCAGGUACAUCUCGCCUGATT against ENO1, the median seed-adjusted z-score is 0.0766. Next, CAUCGUCCAUGACAAGUCATT against GTF2IRD1: -0.282; GGGUCCAACAUUCCGAAUATT against CHD1: -1.03 (active). In the case of GUAAGGCAAAGACUCCCUATT against ZNF673, the median seed-adjusted z-score is 0.419. With AGCUGGAGGUCAACAAGUATT against TIMP3, the median seed-adjusted z-score is -1.05 (active). For the sequence CAAUUUUGCAGGCAACUUUTT against SCYE1, the median seed-adjusted z-score was 0.437.

Consider CUUUGUCAGAGAUCACUUATT against PIPOX, for which the median seed-adjusted z-score is 1.06 (active). For the sequence CGUCAGCUAUGUAAUGUUUTT against SLC22A7, the median seed-adjusted z-score is -0.387. For GGAACUCGUGCAUCUCCAATT against CD93, the median seed-adjusted z-score was -0.0879. Next, GAACAGUCCCUGGUUCCCATT against ECSIT: -0.116. The result for GAGUGAAGAUGAGUUGACATT against XRCC6 reads 0; that for CAAGCUGUCUAAGUCCAAATT against NOVA1, -0.486. The result for CCACUCUCAUCAAAUCCGATT against MLL2 reads -2.11 (active); that for GCUUCUACCCGGACGAAGATT against MYCN, 0.00242; that for GGCUGUCUGCUGUACGAGATT against NEK6, -0.674. Take GAGCUGAGCUGUCGAUAUATT against SUPT6H: the median seed-adjusted z-score was -2.54 (active). For AUAUAACACUUCUACUCUUTT against CMA1, the median seed-adjusted z-score is -0.0475.

With CCAUCUCGACUGACAAGAATT against TNNI3K, the median seed-adjusted z-score is -0.178.

Turning to CCUACCAUCUUGUCCCUAATT against SLC7A6, the median seed-adjusted z-score was -0.0877. Turning to CUGCAGCUUUUAUCACAAATT against SLC25A33, the median seed-adjusted z-score is -0.0252. GGAUAGAGGUUUCCAGUUUTT against CNBP: the median seed-adjusted z-score was -1.14 (active). For the sequence CAGACUUAUUGUAACAAGATT against ENPP3, the median seed-adjusted z-score was 0.66. Next, CCAAAAGAAUAUCCGCUAATT against NLK: 0.256.

Regarding GAGGCAGUCUUAAAAUGGATT against RAB32, the median seed-adjusted z-score was -0.112. Next, GGAAGACUAUUGGAUAGAATT against ARHGAP18: 0; ACAUCUUCAAGGCCCUUUUTT against CTDSP2: 0.498. Consider CCAUGACACGGUCCUCCAATT against ICAM2, for which the median seed-adjusted z-score is 0.269.

As to GUGGUCACUUGGUUCCAGATT against LBX2, the median seed-adjusted z-score is 0.538. As for AGAAAGUACUGCACAGAGATT against PCDH8, the median seed-adjusted z-score was -1.03 (active).

On to ACAAUGAACUGGAUCAACATT against TBX20, for which the median seed-adjusted z-score is 0.00303. GAAGAACUCGAAUAUGUCATT against ASNSD1: the median seed-adjusted z-score was 0.437. Next, GGGUUUAUAUCGAACGCAATT against RNF144B: 0.642. As for GGACUUCUGAAAAUUCGCATT against EP400, the median seed-adjusted z-score was 1.83 (active). CAGUGUUAGUCAUAUCGUATT against DHX36: the median seed-adjusted z-score was 0.165. Take CAAAAGUAUUCUUAGGAAATT against SLC25A15: the median seed-adjusted z-score is -0.0116. For AGAUAGAAAUUGACUUUGATT against BRD3, the median seed-adjusted z-score was 0.633.

As to GUAUACUCCAGAACAAGUATT against ALDOB, the median seed-adjusted z-score was -1.34 (active). Regarding GCUUCACCAGGGACGUGAATT against CD1D, the median seed-adjusted z-score was -0.579.

For CAUUUUCAGUCUUUAGAAATT against RNF34, the median seed-adjusted z-score was -0.0857.

GGUGGAACUUUUAAUCAAATT against GABPB2: the median seed-adjusted z-score is 0.441. Consider GAUAUAAAGUCAUGAAGAATT against USP30, for which the median seed-adjusted z-score was -0.646. Consider GGACCAGAGAGACUUCAUUTT against ASTL, for which the median seed-adjusted z-score was 0.722.

In the case of GAAGCUGUGAGAUAGAGAATT against LCN8, the median seed-adjusted z-score was 0.112.

In the case of CAAGAUGCUGGAUAAGGAATT against GYS1, the median seed-adjusted z-score is 0.874.

Turning to AGAUCUACCCAGACCCGGATT against TRAF4, the median seed-adjusted z-score is -1.16 (active). The result for CGCUUAACAUUGGAGUUCATT against ATG7 reads -0.328; that for CAGACAAGCUGAUCCGCAUTT against TGM5, 0.0181. The result for UAAGAACACCGUUACCCAATT against NLGN4X reads -0.1; that for GCCUAUCAAUUGUUCGGGATT against TTF1, 1.76 (active); that for GGAUUAUCUCCUCAUUACATT against MCF2L2, -0.465.

In the case of GAGAUAUACGAGGAGAUUATT against TIGD1, the median seed-adjusted z-score is 0.224. Turning to GGAAAUUAUGUAGAACCGATT against ALDH7A1, the median seed-adjusted z-score is -0.406.

GCUACAACGGAAACAAUCATT against MSTN: the median seed-adjusted z-score is -0.639. GGCUUCUUGUCCAACCCUATT against CILP: the median seed-adjusted z-score is 0.0436. On to GAACAUUGUUUGUAAGGCUTT against SUOX, for which the median seed-adjusted z-score is -0.0649. As for GUUCAGCCGUGGAAAGAAATT against WFDC6, the median seed-adjusted z-score is 0.0443. In the case of GCACCGUGGUGUCAACCAUTT against KCNK12, the median seed-adjusted z-score was 1.04 (active). Regarding CAUGAAUCCUUUACAGCAATT against RALB, the median seed-adjusted z-score is -0.534. Next, GAGUGAGGACGGAAGAUCATT against APH1A: 0.741; GAACGUACUCUUGCUUAUATT against ATP6V1D: 0.594; CCUAUUCCCGAAGCCGUUATT against PLAUR: -0.118. CGGACCGGCAGAGAACAAATT against PLA2G10: the median seed-adjusted z-score is 1.07 (active). Regarding GCCUGCAAGUGUCCCAAAATT against NTN1, the median seed-adjusted z-score is -0.0419. Next, GGGUGUAACAUGUGCGGAATT against ZNF217: -0.872. AGACCUACACGGUACGCGUTT against THAP11: the median seed-adjusted z-score is -1.36 (active). Take GCUGUUAAGUAUGCCCUUATT against AKR1A1: the median seed-adjusted z-score was -0.255. Consider CCCUUUUCGUGGUCUAUGATT against LCMT2, for which the median seed-adjusted z-score is -0.0205. For GGCUCUUACAAGUCCUUAUTT against CHRM2, the median seed-adjusted z-score was 0.053. CGAAGUUCAAGUAUAGGUATT against RAG1: the median seed-adjusted z-score is -1.35 (active). On to GUACAAUCGUUGACAAUGATT against PPEF1, for which the median seed-adjusted z-score was -0.58. For CGACUACCCAUACUCUCCATT against CDC34, the median seed-adjusted z-score is 0.

Regarding CGAUUGCUUUUCUACCAACTT against SCP2, the median seed-adjusted z-score is 0.413. As to GCAUCCCACUACUACAAAUTT against KSR2, the median seed-adjusted z-score was -0.371. Next, GGUUAUACUCGGGCAGAGATT against NDUFS5: -1.35 (active); GGAUUACUCUUUUGGUGCATT against IRF5: -0.146; CUAUCAAUCCCAGCACUAATT against CDKL3: 0.243. For the sequence CAUCACCUAUUGGAUCCAATT against MMP9, the median seed-adjusted z-score is -1.15 (active). As to GGCUCGUAUUUUCUGGUUUTT against ACHE, the median seed-adjusted z-score was 0. Turning to GAAACCCGGUGAAAAGAAATT against VARS2, the median seed-adjusted z-score was 0.288. The result for GACUGGAAAUGAUUCGAGATT against RTCD1 reads 0.0794; that for GCUGGUACCCGUCAACAAATT against ABCC10, -1.56 (active); that for CCAUGGAUAUGGAAACCCATT against ALPK3, 0.365. Take CAGCAAACCUUUGACCAGATT against U2AF2: the median seed-adjusted z-score was 2.14 (active).

As to CACCCACACCGGAUUGAAATT against BAG5, the median seed-adjusted z-score is -0.0153. The result for CUGCCGCAAUGACAACAAATT against TRIM42 reads -0.153.

As to GGGAGUAUAUUUUGAUGAATT against RARS2, the median seed-adjusted z-score was -0.0247.

Consider GGACUCUUCUUUAGCUUUATT against TSPAN31, for which the median seed-adjusted z-score is -1.13 (active). Next, GGACUGUACAACACUCUGATT against TGFB3: -0.354.

Consider CAGCCGCUCUCGUCAAUGUTT against GGTLC2, for which the median seed-adjusted z-score was -0.288. As to GAGUCACUUCUAAUAAACATT against FOLR2, the median seed-adjusted z-score was -0.0835.

On to CAAGUGGGCUGAGUACCAUTT against PHPT1, for which the median seed-adjusted z-score is 1.27 (active). Next, CGAAAAACCAUAGACUACATT against WDR33: 3.27 (active); GGAGUUACAUCAGACCUAUTT against MOGAT1: 0.293.
